Shiga inhibitor = inhibitors of Shiga toxin in Vero cells. Vero cells, Shiga toxin protein synthesis inhibition reporter. inhibition, % at 38.7 µM. hit rate 9.2% among 290,000; in the data active = inhibition mostly above about 28%, no sharp cut-off; inactive = mostly below about 43%
Pf growth 96h = P. falciparum growth inhibition at 96 hour, primary screen for plastid delayed-death inhibitors | P. falciparum luciferase reporter growth, 96 h | Potency, µM (top dose mostly 28.7 µM), usual class: inhibitors | hit rate 6.9% among 320,000 | AID 504834
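P. falciparum expressing integrated firefly luciferase grown in erythrocytes (2% hematocrit, 0.05% parasitemia final) with compounds for 96 hours at 37 C, 5% CO2. Growth inhibition read as loss of luminescence after adding luciferase detection reagent.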
Lassa entry inh = inhibitors of Lassa virus binding or cell entry; hit rate 1.2% among 300,000; Lassa virus pseudotype entry inhibition, cell reporter; Potency, µM (top dose mostly 37.9 µM), actives largely listed as inhibitors; calls by dose curve; tested in HEK293 cells; note: nearly all actives have a fitted effect of over 50% in size
Cycloheximide cs = counter-screen hit for Shiga toxin inhibitors, cycloheximide | max response, % | hit rate 12% among 300,000 | cell reporter, cycloheximide protein synthesis inhibition counterscreen | AID 2314; in the data active = max response mostly above about 13%, no sharp cut-off; inactive = mostly below about 14%; note: read at 38.3 µM for the half of the compounds with a filed dose
MARV entry inh = Marburg virus entry inhibition. Marburg virus pseudotyped entry inhibition, cell reporter. Potency, µM (series often up to 37.8 µM), actives largely listed as inhibitors. hit rate 1.8% among 300,000. AID 540276; calls by dose curve; tested in HEK293 cells
Pf growth 48h = P. falciparum growth inhibition at 48 hours (one generation). P. falciparum luciferase growth in erythrocytes, 48 h. Potency, µM (series often up to 28.7 µM), hits mostly inhibitors. hit rate 5.9% among 310,000. AID 504832
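First compound was added to culture medium, then infected red cells at 0.1% parasitemia and 2% hematocrit (final). After incubation at 37 C under 5% CO2, luciferase detection reagent was dispensed and light output recorded.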
Of the large screens only hits and unclear results are named; the others gave an inactive call. Sampled rows, rich in hits. Any-hit rate of the full collection: about 19%. Unless noted, calls come from the whole dose curve; as a rule, active = well fitted inhibition curve with a large enough effect; inconclusive = small, poorly fitted or top-dose-only effect, or another doubt; inactive = no such curve, though single readings can be large or run the other way.

CN1C(CCl)Nc2cc(Cl)c(S(N)(=O)=O)cc2S1(=O)=O (stereo unspecified)	Pf growth 96h 12µM (no result: Shiga inhibitor, Cycloheximide cs)
O=C(CN1CCc2ccccc2C1)Nc1cc(S(=O)(=O)N2CCOCC2)ccc1N1CCOCC1	Pf growth 96h 13µM, MARV entry inh inconclusive, Pf growth 48h inconclusive
Cc1ccnc(NC(=O)C23CC4CC(CC(C4)C2)C3)c1	Cycloheximide cs 12, Pf growth 48h inconclusive
COc1ccc(C(=O)COc2ccccc2C#N)cc1	Shiga inhibitor 60, Cycloheximide cs 28
Clc1ccc(CS[C@@H](Cn2ccnc2)c2ccc(Cl)cc2Cl)cc1	Pf growth 96h 2.28µM, MARV entry inh inconclusive, Pf growth 48h 5.1µM (no result: Shiga inhibitor, Lassa entry inh, Cycloheximide cs)
CCNC(=O)c1ccc2c(c1)C1C3CCC(C3)C1C(c1ccccc1)N2 (stereo unspecified)	Lassa entry inh inconclusive, Pf growth 48h 7.38µM
C=CCn1c(SCc2nc3ccccc3[nH]2)nnc1-c1ccncc1	none
CCOc1cc2c(cc1OCC)-n1cccc1C(c1c(O)cccc1OC)NC2 (stereo unspecified)	Lassa entry inh inconclusive, MARV entry inh inconclusive, Pf growth 48h 13.1µM
Cc1nnc(SC(C)C(=O)NCC2CCCO2)n1-c1ccccc1 (stereo unspecified)	none
COc1ccc(Nc2ccc(OC)cc2)cc1	Shiga inhibitor 87, Pf growth 96h inconclusive, Lassa entry inh inconclusive, Cycloheximide cs 46, MARV entry inh inconclusive, Pf growth 48h inconclusive
COc1ccc(CN2CCNC(=O)C2CC(=O)NCCSc2nccn2C)c(OC)c1 (stereo unspecified)	none
CCCN(CC(=O)Nc1ccccc1OC)C(C)C(=O)NC(C)CCc1ccccc1 (stereo unspecified)	Pf growth 48h inconclusive
CC(=O)Nc1ccc(NC(=O)c2c(C)nn(Cc3ccccc3)c2Cl)cc1	MARV entry inh inconclusive
COc1ccc(N2CCN(c3ccnc4cc(Cl)ccc34)CC2)cc1	Pf growth 96h 7.4µM, Pf growth 48h inconclusive
CCOc1ccc(Nc2nc(Nc3ccc(OCC)cc3)nc(N3CCOCC3)n2)cc1	MARV entry inh inconclusive (no result: Shiga inhibitor, Pf growth 96h, Cycloheximide cs, Pf growth 48h)
CN(C)C(=O)Oc1c(Cl)cc(Cl)c2cccnc12	none
NC(=O)CC(NC(=O)Cc1ccc(Br)cc1)c1ccc(NCc2ccccn2)c([N+](=O)[O-])c1 (stereo unspecified)	none (no result: Lassa entry inh, MARV entry inh)
Cn1nc(-c2ccc(NCCO)c([N+](=O)[O-])c2)c2ccccc2c1=O	Pf growth 96h 5.2µM, Lassa entry inh inconclusive
Cc1cc(C(=O)N2CCCC(Nc3ccc(C(C)C)cc3)C2)nn1C (stereo unspecified)	Pf growth 48h inconclusive (no result: Lassa entry inh, MARV entry inh)
O=C(Nc1ccccc1)c1ccccc1C(=O)N1CCCCC1	none (no result: Lassa entry inh, MARV entry inh)
Nc1nc2n(n1)C(c1cccs1)CC(c1ccc(F)cc1)N2 (stereo unspecified)	none
CCOP(=O)(OCC)C(=Cc1cc(C(C)(C)C)c(O)c(C(C)(C)C)c1)P(=O)(OCC)OCC	none (no result: Pf growth 96h, Lassa entry inh, MARV entry inh, Pf growth 48h)
O=C(N/N=C/c1cccnc1)c1ccc(CN2c3cccc4cccc(c34)S2(=O)=O)cc1	Pf growth 96h inconclusive
c1ccc(C(c2nnnn2Cc2ccco2)N2CCN(c3nc4ccccc4s3)CC2)cc1 (stereo unspecified)	Shiga inhibitor 58.0, Cycloheximide cs 31.1, MARV entry inh inconclusive, Pf growth 48h inconclusive (no result: Pf growth 96h)
COc1ccc(/C=N/NC(=O)c2ccccc2O)cc1Cn1cc(Cl)cn1	Cycloheximide cs 15.7, MARV entry inh inconclusive
Cc1cc(C)n(CC(C)C(=O)O)n1 (stereo unspecified)	none
O=C(NC1CCCC1)c1cccc(S(=O)(=O)Nc2ccccc2F)c1	none (no result: Shiga inhibitor, Lassa entry inh, Cycloheximide cs, MARV entry inh)
Cc1cccc(OCc2nnc(SCC(=O)N3CCCC3)o2)c1	none
CC(=O)c1cc(C#N)c(SCc2ccccc2)nc1C	Lassa entry inh inconclusive, Cycloheximide cs 31.7, MARV entry inh inconclusive (no result: Pf growth 48h)
COc1ccccc1CN(C)C(=O)c1cccc(S(=O)(=O)N2CCCc3ccccc32)c1	Pf growth 96h 9.28µM, Lassa entry inh inconclusive, Pf growth 48h 7.38µM (no result: Shiga inhibitor, Cycloheximide cs)
O=C(O)CCn1c(SCCOc2ccccc2)nc2ccccc21	Pf growth 96h 12µM, Cycloheximide cs 14 (no result: Shiga inhibitor, Lassa entry inh, MARV entry inh)
CCCCN1C(=O)NC(c2ccc(OC)cc2)C(C(=O)OCc2ccccc2)=C1C (stereo unspecified)	Pf growth 96h 5.22µM, Pf growth 48h inconclusive (no result: Lassa entry inh, MARV entry inh)
O=C1NCCN1C(=O)c1ccco1	none
COC(=O)c1ccc2c(=O)n(C3CCCCC3)c(SCC#N)nc2c1	Shiga inhibitor 71, Lassa entry inh inconclusive, MARV entry inh 0.015µM
COc1ccc(NC(=O)COC(=O)c2ccc(F)cc2F)cc1	none
CCCS(=O)(=O)N1CCN(Cc2ccc(OCc3ccccc3)c(OC)c2)CC1	none (no result: Shiga inhibitor, Pf growth 96h, Cycloheximide cs, Pf growth 48h)
O=C(CNC(=O)c1ccncc1)N/N=C/c1ccccc1[N+](=O)[O-]	Shiga inhibitor 57.9, Cycloheximide cs 23.2 (no result: Lassa entry inh, MARV entry inh)
CC(=O)N1c2ccc(S(=O)(=O)N3CCCC3)cc2CC1C(=O)NCc1ccccc1F (stereo unspecified)	Pf growth 96h inconclusive (no result: Lassa entry inh, MARV entry inh)
CCc1nnc2c(Nc3ccccc3Br)nc3ccccc3n12	MARV entry inh inconclusive (no result: Shiga inhibitor, Pf growth 96h, Cycloheximide cs, Pf growth 48h)
O=C(O)Cn1c(SCCOc2ccccc2)nc2ccccc21	Pf growth 96h 8.3µM
Cc1n[nH]c(C)c1N=Nc1ccc(Br)cc1	Lassa entry inh inconclusive, Cycloheximide cs 27, MARV entry inh inconclusive
COc1cccc(C2CCCN2Cc2nc(CC3CC3)no2)c1 (stereo unspecified)	Pf growth 96h inconclusive
Cc1sc(NC(=O)c2ccccc2)c(C(=O)c2ccccc2)c1C	Pf growth 96h 11.7µM, MARV entry inh inconclusive
COC(=O)CSc1nc(-c2cccs2)ccc1C#N	Pf growth 96h inconclusive, Lassa entry inh inconclusive, Cycloheximide cs 36.4
COc1ccc(NC(=O)c2cc(S(=O)(=O)N3CCc4ccccc43)cn2C)cc1	Shiga inhibitor 28.2, Cycloheximide cs 14.3, Pf growth 48h 9.28µM (no result: Lassa entry inh, MARV entry inh)
O=c1cc(CN2CCCCCC2)nc2sccn12	Pf growth 96h inconclusive
Cc1ccn2cc(-c3cnoc3C)nc2c1	none (no result: Pf growth 96h)
CCCOc1ccc(CNC(=O)CCC(=O)n2ncc3cc(C)ccc32)cc1	none (no result: Lassa entry inh, MARV entry inh)
O=C(Nc1ccc(Cl)cc1)Nc1cnccn1	Cycloheximide cs 27
CCOc1cc2c(cc1OCC)-n1cccc1C(c1ccc(OC)c(OC)c1)NC2 (stereo unspecified)	Pf growth 48h inconclusive (no result: Lassa entry inh, MARV entry inh)
O=C(NCc1nc(-c2ccccc2)no1)c1ccco1	none (no result: Shiga inhibitor, Pf growth 96h, Cycloheximide cs, Pf growth 48h)
COc1ccc(C(=O)C2CCCN(Cc3cccc(C)n3)C2)c(OC)c1 (stereo unspecified)	Pf growth 96h 1µM, Lassa entry inh inconclusive, MARV entry inh inconclusive, Pf growth 48h 1.5µM
CCOC(=O)c1sc(NC(=O)CSc2nnnn2-c2ccc(C)cc2)c(C(=O)OCC)c1C	Pf growth 96h 5.22µM, Pf growth 48h inconclusive
CCOC(=O)Cn1c(=O)oc2cc(S(=O)(=O)NCCc3ccc(C)cc3)ccc21	none (no result: Lassa entry inh)

From PubChem BioAssay
